# KKLEB tox = cytotoxicity in KKLEB CF airway cells, primary screen, cytotoxicity control for CF NF-kB inhibitor project, cell-based, uHTS, fluorescence assay plates; KKLEB CF airway cells viability, ATPlite luminescence, overnight; hits give low values; cells stimulated with P. aeruginosa culture filtrate; activity change (cytotoxicity), % at 5 µM; 360,000 compounds, 0.36% hits;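 active = corrected activity change at or below -50% at 5 µM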
# Shn3 inh set2 = reduction of Shn3 3'UTR firefly luciferase signal, primary screen, Schnurri-3 inhibitor project, cell-based, Clone20 osteoblasts, set 2 | inhibition, % at 12.5 µM | Clone20 osteoblast Shn3 3'UTR firefly luciferase, 24 h | 360,000 compounds, 0.52% hits;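 active = mean inhibition of at least 75% with every replicate also reaching 75%; inconclusive = mean inhibition at least 75% but some replicate below; inactive = mean inhibition below 75%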;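 also: 0% = median of neutral control wells and 100% = pilot-screen positive control compound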
# CF NFkB inh = inhibitors of PAF-induced NF-kB signaling, primary screen, cell-based, GFP fluorescence, uHTS; inhibition, % at 5 µM; 360,000 compounds, 0.86% hits; KKLEB NF-kB-GFP reporter, GFP fluorescence overnight;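 active = at least 50% inhibition at 5 µM, scaled per plate between neutral and stimulator controls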;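 also: PAF is a Pseudomonas aeruginosa culture filtrate used as stimulus; plate controls were PAF-stimulated DMSO wells for no effect and unstimulated DMSO wells for full effect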
# LGR2 antag = inhibitors of bursicon-induced LGR2 CRE-luciferase signal, primary screen, cell-based, HEK293, CRE-luciferase reporter, bursicon stimulation | bursicon-stimulated, 4 h | Drosophila bursicon receptor LGR2 (rickets) | inhibition, % at 9.99 µM | 380,000 compounds, 0.35% hits | AID 720647, 2013;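 active = drop in luminescence signal, shown as inhibition above about 50% in the replicate tests, limit read from the data, passing the limit was not always enough; inconclusive = probably only some replicates passing the limit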;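 also: agonist challenge used bursicon conditioned medium at about half maximal strength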
# EWS-Fli inh = EWS/Fli-driven NR0B1 reporter inhibitors, primary screen, A673 cells, NR0B1 luciferase, luminescence, MLPCN library; viability-normalised; inhibition, % at 12.6 µM; 350,000 compounds, 0.67% hits;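 active = mean inhibition of at least 50% after viability correction, with every replicate also passing that limit; inconclusive = mean reaches 50% but only one of two replicates passes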;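 also: firefly luciferase signal divided by Alamar Blue viability fluorescence both relative to DMSO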
# PAX8 reporter = inhibitors of PAX8-driven TPO luciferase reporter, primary screen, RMG-I cells, single concentration. inhibition, % at 12.6 µM. SteadyGlo, 24 h. AID 652154, 2013. 360,000 compounds, 1.2% hits;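 active = mean replicate inhibition at least 60% with every replicate also reaching 60%; inconclusive = only one of the two criteria is met; inactive = mean below 60% and not all replicates reaching 60%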;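 also: luciferase light reporting Pax8 driven TPO promoter activity; plate controls were median of neutral control wells for no effect and mitoxantrone controls for full effect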
# Numbers without * were called inactive; ? = inconclusive; . = no result given; ! = not confirmed by another sample. Shown are actives, neighbours in structure and some others; about 2% of the full set was active somewhere.
SMILES,KKLEB tox,Shn3 inh set2,CF NFkB inh,LGR2 antag,EWS-Fli inh,PAX8 reporter
C(=C\c1ccc(C2[C@H]3CNC[C@@H]2N3Cc2cncnc2)cc1)/c1ccccc1 (some centres undefined),.,.,.,-6,1,5
C[C@@H]1CN([C@@H](C)CO)C(=O)c2cccc(NC(=O)NC3CCCCC3)c2O[C@H]1CN(C)Cc1ccncc1,.,.,.,-16,3,3
Cn1c(=O)oc2cc(S(=O)(=O)N3CCCc4ccccc43)ccc21,-8,20,23,4,59*,53
COc1ccc(C(=O)NC(=S)NNC(=O)c2ccc3ccccc3n2)cc1,-3,90*,-22,-5,-5,5
N#CC(C#N)=NNc1ccc([N+](=O)[O-])cc1,-26,13,57*,28,-20,19
Oc1ccc(N=Nc2ccc3c(c2)OCCO3)c2cccnc12,-3,93*,-3,-41,23,59
O=C(C[C@@H]1CC[C@H]2[C@@H](COC[C@H](O)CN2Cc2ccc(Oc3ccccc3)cc2)O1)N1CCN(c2ccccc2)CC1,.,.,.,5,28,64*
CCS(=O)(=O)N1CC(=O)N2[C@H](CO)[C@@H](c3ccc(C#CCC4CCCC4)cc3)[C@@H]2C1,.,.,.,-10,.,.
O=C(Nc1cccc(F)c1)N1CCCCN2[C@@H](CO)[C@@H](c3ccc(C#Cc4ccccc4)cc3)[C@@H]2C1,.,.,.,11,76*,116*
CSC(=Nc1ccccc1)N=C(SCc1ccccc1)N(C)C,-11,93*,37,76*,57*,101*
CC(=O)Nc1ccc2c(c1)C(=O)N(C)[C@H]1CC[C@H](CC(=O)Nc3cccc(Cl)c3)O[C@@H]1CO2,.,.,.,4,9,13
C[C@H](CO)N1C[C@H](C)[C@@H](CN(C)C(=O)Cc2cccnc2)Oc2ncc(C3=CCCCC3)cc2C1=O,.,.,.,2,-3,.
COc1ccc(C2c3cc4c(cc3OC(N3CCOCC3)C2C)OCO4)c(OC)c1 (centres undefined),-11,67,30,22,60*,37
COc1ccc(/C=N/Nc2nc3ccccc3s2)cc1O,-23,3,-18,86*,-26,12
C=C(C(=O)c1ccccc1)C(C)CC(=O)c1ccccc1 (centres undefined),-26,6,14,11,.,62*
CC(C)CC(=NNC(=O)c1ccncc1)c1cc(Cl)ccc1O,-8,85*,34,14,-1,.
Cc1ccc(S(=O)(=O)Nc2cccc3c2O[C@@H](CN(C)Cc2ccc(Oc4ccccc4)cc2)[C@@H](C)CN([C@H](C)CO)C3=O)cc1,.,.,.,6,-12,90*
O=[N+]([O-])c1cccc(S(=O)(=O)Nc2ccc(S(=O)(=O)N3CCCC3)cc2)c1,-5,-49,15,4,10,3
O=C(C[C@@H]1C[C@@H]2c3cc(NC(=O)Cc4ccncc4)ccc3O[C@@H]2[C@H](CO)O1)NCc1ccc(-c2ccccc2)cc1,.,.,.,-7,11,102*
CN(C)CC(=O)N1[C@@H](CO)[C@@H](c2ccccc2)C12CN(Cc1cccnc1)C2,.,.,.,13,1,6
COc1ccc(NC(=O)Nc2ccc3c(c2)C(=O)N([C@@H](C)CO)C[C@H](C)[C@@H](CN(C)Cc2ccc(Cl)c(Cl)c2)OCCCC[C@@H](C)O3)cc1,.,.,.,-3,3,34
CCC(=O)Nc1cccc(-c2ccc(N3CCC(C)CC3)nn2)c1,-55*,3,8,?,.,18
COc1ccc(CN(CCN(C)C)c2ccccn2)cc1,-6,1,21,2,1,83*!
Cc1ccc(C)c2c1CCC(=Cc1ccccc1[N+](=O)[O-])C2=O,-16,15,25,-3,4,13
COc1ccc2c3c([nH]c2c1)[C@@H](CO)N(C(=O)CN(C)C)CC31CCN(C(=O)c2ccncc2)CC1,.,.,.,1,1,.
SMILES,KKLEB tox,Shn3 inh set2,CF NFkB inh,LGR2 antag,EWS-Fli inh,PAX8 reporter
C[C@@H]1CCCCO[C@@H](CN(C)Cc2ccc(Cl)c(Cl)c2)[C@H](C)CN([C@H](C)CO)C(=O)c2cc(NC(=O)c3ccccc3)ccc2O1,.,.,.,1,29,97*
COC(=O)C[C@H]1CC[C@H]2[C@H](COc3ccc(NC(=O)Cc4cccs4)cc3C(=O)N2C)O1,.,.,.,0,2,1
COc1ccc(-c2nc(-c3cccc(C)c3)no2)cc1OC,13,-69,-11,.,-106,.
CCN1CCN(Cc2ccc(NC(=O)c3ccc(C)c(NC(=O)c4nccnc4N)c3)cc2C(F)(F)F)CC1,-19,36,71*,39,20,5
CC1(NC(=O)CC(c2ccccc2)(c2ccccc2)c2ccccc2)CCN(CCCc2ccccc2)C1=O (centres undefined),-5,39,8,33,5,66*
COCC(=O)N1C[C@H](C)[C@H](OC)CN(C)C(=O)c2ccc(NC(=O)C3CCC3)cc2OC[C@H]1C,.,.,.,5,3,.
COc1cccc(-c2nc(CS(=O)(=O)CC(=O)NCCCN3CC(C)CC(C)C3)c(C)o2)c1 (centres undefined),-1,-20,4,10,0,118*
Cc1cccc(N2CN(Cc3ccco3)CNC2=S)c1C,0,5,7,-11,.,-7
C[C@H]1CN([C@@H](C)CO)C(=O)c2cc(NS(=O)(=O)c3ccc(F)cc3)ccc2O[C@@H]1CN(C)C(=O)Nc1ccc(C(F)(F)F)cc1,.,.,.,-8,-10,16
C[C@H](CO)N1C[C@H](C)[C@H](CN(C)CC2CCCCC2)Oc2c(NS(=O)(=O)c3ccccc3)cccc2C1=O,.,.,.,-4,1,-16
Cc1ccccc1OCC(=O)Nc1cccc(C(=O)O)c1,-2,56,11,101*,83*,93*
